Assay outcomes deposited in PubChem by several laboratories.
PrPC surface inh: inhibitors of human cell surface prion protein PrPC, primary screen, cell-based, TR-FRET; TR-FRET read-out; hit rate 0.43% among 370,000; inhibition, % at 13.8 µM; in the data active = inhibition above about 24%; note: 0% = median of the test wells and 100% = reference compound wells
VHR inh abs: VHR1 phosphatase inhibitors, primary screen, biochemical, absorbance, uHTS; recombinant VHR phosphatase, pNPP absorbance; Dual specificity protein phosphatase 3 (Homo sapiens), P51452; AID 1654, 2009; hit rate 0.52% among 290,000; inhibition, % at 13.3 µM; in the data active = inhibition above about 50%
Target sequence (P51452 whole entry, looked up): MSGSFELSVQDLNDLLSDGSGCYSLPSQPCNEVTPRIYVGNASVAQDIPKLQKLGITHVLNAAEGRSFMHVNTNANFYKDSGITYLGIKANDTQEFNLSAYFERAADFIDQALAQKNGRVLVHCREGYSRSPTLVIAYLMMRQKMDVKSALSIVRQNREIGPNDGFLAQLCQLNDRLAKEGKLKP
Sa ugtP lethal: growth inhibition of ugtP-null S. aureus, primary screen, RN4220 ugtP deletion, OD600. growth inhibition, % (concentration not given with the values). hit rate 0.54% among 330,000. AID 1259309, 2017. 16 h; in the data active = growth inhibition above about 68%;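 note: plate controls were untreated wells for no effect and antibiotic for full effect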
RN4220 kill: growth inhibition of S. aureus RN4220, primary screen, OD600; 16 h; hit rate 0.33% among 330,000; inhibition, % (test concentration not listed); in the data active = inhibition above about 85%;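 note: plate controls were untreated cells for no effect and reference antibiotic for full effect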
BJeLR viability: MLPCN primary cell-based screen for lethality selective to Ras in HRASV12 cells; BJeLR (HRASV12) viability, CellTiter-Glo ATP luminescence, 48 h; inhibition, % (test concentration not listed); hit rate 0.17% among 300,000; in the data active = inhibition above about 50%
SARS 3CLpro inh: SARS-CoV 3CLpro protease inhibitors, primary screen, biochemical, quenched FRET; inhibition, % at 6 µM; hit rate 0.14% among 290,000; recombinant SARS-CoV 3CLpro, quenched FRET peptide cleavage; Replicase polyprotein 1ab (Severe acute respiratory syndrome coronavirus), P0C6X7; AID 1706, 2009; in the data active = inhibition above about 12%
An asterisk follows results filed as active; / = no result shown. Sampled rows, rich in hits. Any-hit rate of the full collection: about 1.4%.

SMILES	PrPC surface inh	VHR inh abs	Sa ugtP lethal	RN4220 kill	BJeLR viability	SARS 3CLpro inh
O=C(c1ccco1)N1CCN(C(=O)c2cc(=O)[nH]c3ccccc23)CC1	-5.7	/	-0.9	-0.3	/	/
O=C(/C=C/c1ccccc1O)c1ccco1	-3.1	-8.3	-8.0	9.9	10.4	-2.5
Cc1ccccc1OCC(=O)Nc1ccncc1	8.6	7.9	5.4	3.1	4.9	-2.1
COc1ccc(C=CC(=O)c2ccc([N+](=O)[O-])o2)cc1	/	/	92.7*	17.8	/	/
CN(C)C1C(=O)C(C(N)=O)=C(O)[C@@]2(O)C(=O)C3=C(O)c4c(O)cccc4[C@@](C)(O)C3C(O)C12 (some centres undefined)	/	/	99.2*	99.9*	/	/
Cc1ccccc1OCC(=O)N/N=C/c1ccc([N+](=O)[O-])o1	-27.8	51.9*	/	/	-2.7	-3.6
COC(=O)C1=C(c2ccc(Cl)c(C(F)(F)F)c2)CC2CCC1N2C(=O)NCCO (centres undefined)	/	/	-5.9	3.0	/	/
COc1cc(/C=C2/SC(=S)N(Cc3ccccc3)C2=O)ccc1O	-3.8	-3.6	9.2	11.1	-5.8	1.9
O=C(c1ccc(OC2CCN(CCc3ccccc3)CC2)cc1)N1CCCCC1CCCO (centres undefined)	-5.3	50.2*	-3.3	3.4	4.7	-2.3
CN(c1cccc(Cl)c1)S(=O)(=O)c1cccc(C(=O)Nc2nc3ccccc3[nH]2)c1	23.3	51.3*	-7.5	-1.9	-7.6	2.9
COc1cc2c(cc1NC(=S)NC(=O)C=Cc1ccc(OC)c(OC)c1)oc1ccccc12	/	/	2.2	9.4	/	/
COc1ccc(NC(=O)Nc2ccc3c(c2)CC(=O)N(C(C)CO)CC(C)C(CN(C)Cc2ccc(C(=O)O)cc2)O3)cc1 (centres undefined)	/	/	5.0	8.6	/	/
COC(=O)C(CC(C)C)NCc1cccc(CNC(CC(C)C)C(=O)OC)c1 (centres undefined)	/	/	-0.8	1.4	/	/
O=c1oc2cc(Oc3c([N+](=O)[O-])cc(C(F)(F)F)cc3[N+](=O)[O-])ccc2c2c1CCCC2	0.3	30.2	94.1*	43.7	5.0	3.2
CC(NC(=O)C(C#N)=Cc1ccc(O)c(O)c1)c1ccccc1 (centres undefined)	/	/	-7.6	7.6	/	/
CC(C)(C)OC(=O)CCC(C(=O)N1CCN(C(=O)OC(C)(C)C)CC1)n1cc(C(Cc2ccc(O)cc2)NC(=O)OC(C)(C)C)nn1 (centres undefined)	/	/	0.0	5.9	/	/
CC1CCCN(CCCNC(=O)c2ccc(CS(=O)(=O)c3c(Cl)cccc3Cl)o2)C1 (centres undefined)	-11.0	56.3*	5.4	0.1	2.3	-2.1
O=C(C1=CC(c2ccc(Br)cc2)CC(OCCCCO)O1)N1CCN(Cc2ccccc2)CC1 (centres undefined)	/	/	1.7	6.0	/	/
O=C(Nc1cc(S(=O)(=O)N2CCOCC2)ccc1N1CCCC1)c1ccc(Cl)cc1	11.7	/	1.4	2.8	/	/
Cc1ccc(C(=O)CSc2nc(C(C)C)nc3ccccc23)cc1	8.5	15.1	20.7	2.7	14.4	0.0
CCOC(=O)C1CCN(S(=O)(=O)c2ccc(-c3ccc(=O)[nH]n3)o2)CC1	-5.0	51.3*	2.4	-0.3	6.4	-7.8
O=[N+]([O-])c1cc(S(=O)(=O)Nc2ccccc2)ccc1NCc1ccccc1	-3.5	25.5	-17.3	-2.4	-8.5	2.0
COCC(=O)N1CCC(n2nccc2NC(=O)CCOc2ccccc2)CC1	-1.9	55.5*	-0.6	-1.0	1.0	-6.3
Oc1ccccc1N=Nc1nc(-c2ccccc2)c(-c2ccccc2)[nH]1	-46.5	10.4	/	/	66.8*	-1.8
CCN(c1cccc(C)c1)c1nc2ccsc2c(=O)s1	5.3	-2.2	88.4*	-3.5	-8.4	-5.8
SMILES	PrPC surface inh	VHR inh abs	Sa ugtP lethal	RN4220 kill	BJeLR viability	SARS 3CLpro inh
O=C(CSc1ncnc2sc3c(c12)CCCC3)c1ccccc1	-4.3	-9.1	22.1	9.9	4.1	0.6
COc1ccc(C2CC(=O)C=C(c3cccc(C#N)c3)C2)cc1 (centres undefined)	/	/	-8.0	6.7	/	/
CC(C)(C)c1nc(NC(=O)Nc2ccccc2)sc1Br	9.5	5.1	92.3*	96.8*	5.1	8.0
Cc1ccc(C(=O)N/C(=C\c2ccc(-c3cccc([N+](=O)[O-])c3)o2)C(=O)NCCCN(C)C)cc1	-19.4	53.9*	-3.5	-3.0	1.3	-3.5
CCOc1ccc(Oc2ccc(NS(=O)(=O)c3cc(C(=O)O)ccc3Cl)cc2)cc1	7.8	/	1.3	0.1	/	/
COCCn1nnnc1CN(CCc1ccc(OC)c(OC)c1)Cc1cc2ccc(C)cc2[nH]c1=O	-1.0	51.9*	-3.1	-5.1	-7.4	-14.3
CCOc1ncccc1C(=O)OC(C)C(=O)Nc1ccc(Cl)cn1 (centres undefined)	-0.4	/	/	/	/	/
CON/C=C(\C=Nc1ccc(F)cc1)c1ncc(C(F)(F)F)cc1Cl	3.5	7.2	91.8*	-3.1	-2.6	3.2
COc1cc(/C=N/N=C(N)N)ccc1OCc1ccccc1Cl	-6.1	40.9	/	/	5.0	-1.6
O=[N+]([O-])c1cc(S(=O)(=O)Nc2ccccc2)ccc1NCc1cccnc1	-20.1	59.9*	-7.1	3.2	8.2	-4.4
CCn1c(O)c(C2=c3ccccc3=NC2=O)c2cc(Br)ccc21	-7.2	25.7	100.7*	99.8*	4.2	0.6
CCOC1OC(C(=O)NCc2ccccc2)=CC(c2ccc(C(F)(F)F)cc2)C1CCCO (centres undefined)	/	/	1.7	4.3	/	/
CN(C)CCCNc1ccc(-c2n[nH]c(=O)c3ccccc23)cc1[N+](=O)[O-]	-42.4	55.0*	10.1	6.2	-1.5	-0.7
Cc1noc(C)c1NC(=O)Nc1ccc2c(c1)C(=O)N(C(C)CO)CC(C)C(CN(C)C(=O)NC(C)C)O2 (centres undefined)	/	/	0.4	4.1	/	/
CN(Cc1nc(-c2ccncc2)no1)S(=O)(=O)c1ccc(Br)cc1	-2.0	16.3	-1.5	-15.0	2.9	-6.9
CC(CCc1oc2ccc(Br)cc2c1-c1ccc(C)o1)=NO	/	/	89.4*	-5.0	/	/
C=CCC1CCCC(=O)N2CCC(O)C12 (centres undefined)	/	/	1.2	4.9	/	/
Cc1ccc(NS(=O)(=O)c2ccc3c(c2)NC(=O)CCS3)c(C)c1	22.8	-0.7	95.6*	98.0*	-1.2	-4.4
